# ChEMBL document CHEMBL3988442, “University of Dundee, Small-Polar-MMV Screening Library” (2021)
# Out of some 69,000 compounds screened, about 1,000 (1.4%) showed an effect of 50% or more. Many of the other results were omitted from the sample, so strong results are more common in it than they were.
# Test system: Leishmania donovani
# Test: Leishmania intramacrophage assay
# Assay type: functional, organism-based
# Set-up: scale not given: in the data most compounds retested in dose-response had high values
smiles,measurement,setting,value
N#Cc1ccc(OCC(O)CN2CCC(Cn3cccn3)CC2)cc1 (configuration not stated),Percent Effect,30 µM,5.34%
Cc1cnc(N2C[C@@H]3CN(C4CCOC4)CCC[C@]3(C(=O)O)C2)nc1.O=C(O)C(F)(F)F (some centres not stated),Percent Effect,"30.3 µM, […]",51.36%
O=C(O)C(F)(F)F.O=C(O)[C@]12CCCN(CC3CCOC3)C[C@H]1CN(c1ncccn1)C2 (some centres not stated),Percent Effect,"30.3 µM, […]",22.4%
O=C(O)C(F)(F)F.O=C(O)[C@]12CCCN(C3CCOC3)C[C@H]1CN(c1nncs1)C2 (some centres not stated),Percent Effect,"30.3 µM, […]",23.22%
CC(C)(C)OC(=O)N1CCCC[C@H]1C(=O)NCc1nccs1,Percent Effect,"30 µM, 30.03 µM",12.63%
CCc1c(C)sc(NC(=O)CN2CCOCC2)c1C(=O)OC,Percent Effect,"30.3 µM, […]",-39.48%
CCOC(=O)c1c(NC(=O)CN2CCN(C(C)=O)CC2)sc(C)c1C,Percent Effect,"30.3 µM, […]",29.91%
CCc1c(C)sc(NC(=O)CN2CCN(CC)CC2)c1C(=O)OC,Percent Effect,"30 µM, 30.03 µM",52.48%
Cc1cc(NC(=O)CN2CCCC2c2c(C)nn(C)c2Cl)on1 (configuration not stated),Percent Effect,30 µM,24.03%
CCc1cc(CN(C)C(=O)c2cnon2)on1,Percent Effect,"30.3 µM, […]",11.76%
CCc1cc(CN(C)C(=O)c2cnn[nH]2)on1,Percent Effect,"30.3 µM, […]",12.71%
CCc1cc(CN(C)C(=O)c2cc(=O)[nH]c(=O)[nH]2)on1,Percent Effect,"30.3 µM, […]",53.82%
CCN1CCN(C(=O)c2cc(-c3cccs3)cs2)CC1,Percent Effect,"30.3 µM, […]",-1.143%
Cc1ccc(Cl)cc1NC(=O)C1CSc2ncc(C)c(=O)n2C1 (configuration not stated),Percent Effect,"30.3 µM, […]",17.12%
COc1cccc(CN(C)c2ncc(C(N)=O)cc2Cl)c1,Percent Effect,"30.3 µM, […]",-8.015%
CCc1nc(C)c(C(=O)NCCNc2ncnc3sccc23)s1,Percent Effect,"30.3 µM, […]",59.68%
CCc1ncc(C(=O)NCCNc2ncnc3sccc23)s1,Percent Effect,"30.3 µM, […]",26.76%
Cc1ncc(C(=O)NCCNc2ncnc3sccc23)s1,Percent Effect,"30.3 µM, […]",20.47%
CC1(C)CCC(C(=O)N2CCCO2)c2ccccc21 (configuration not stated),Percent Effect,"30.3 µM, […]",9.47%
CN(C)S(=O)(=O)N1CCC(c2c(C(N)=O)sc3ccccc23)C1 (configuration not stated),Percent Effect,"30.3 µM, […]",31.42%
NC(=O)Nc1cccc(F)c1C(=O)NC1CCCC1,Percent Effect,"30.3 µM, […]",3.755%
COc1ccc(CNC(Cc2ccsc2)c2ccc(C)cn2)c(OC)c1 (configuration not stated),Percent Effect,"30.3 µM, […]",62.45%
COc1ccc(CNC(Cc2ccsc2)c2ncccc2C)cc1OC (configuration not stated),Percent Effect,"30.3 µM, […]",25.36%
CC(C)Oc1cccc(CNC(Cc2ccsc2)c2nccs2)c1.Cl (configuration not stated),Percent Effect,"30.3 µM, […]",-38.1%
COc1cccc(OC)c1CNC(Cc1ccsc1)c1ccc(C)cn1 (configuration not stated),Percent Effect,"30.3 µM, […]",99.68%
Cc1cccnc1C(Cc1ccsc1)NCc1cnc(N(C)C)nc1 (configuration not stated),Percent Effect,"30.3 µM, […]",17.18%
COc1ccc(CNC(Cc2ccsc2)c2ccc(C)cn2)cc1OC.Cl (configuration not stated),Percent Effect,"30.3 µM, […]",12%
N#Cc1c2n(c3c(=O)[nH]cnc13)CCCCC2,Percent Effect,"30.3 µM, […]",19.13%
Cc1ccccc1CNCc1cc(Cl)ccc1O,Percent Effect,"30.3 µM, […]",-18.5%
Cc1ccc(C)c(NCc2nc3n(n2)CCCCC3)c1,Percent Effect,"30.3 µM, […]",-6.245%
CSc1cccc(CN(C)C(=O)c2ccc(C3CCCNC3)cc2)c1 (configuration not stated),Percent Effect,"30.3 µM, […]",52.27%
CN(Cc1ccc2c(c1)OCO2)C(=O)c1ccc(C2CCCNC2)cc1 (configuration not stated),Percent Effect,"30.3 µM, […]",4.185%
CSc1cccc(CN(C)C(=O)c2cccc(C3CCCNC3)c2)c1 (configuration not stated),Percent Effect,"30.3 µM, […]",27.95%
CC(C)NC(=O)c1noc2c1CN(Cc1cnn(C)c1)CC2,Percent Effect,"30.3 µM, […]",0.4989%
Cc1noc(C)c1C(=O)NCc1ccc(N2CCCCCC2)nc1,Percent Effect,30 µM,36.14%
CCc1[nH]c2c(CNc3nccc(N)n3)cc(C)cc2c1C,Percent Effect,"30.3 µM, […]",21.52%
CNc1cc(C)nc(NCc2cc(C)cc3c(C)c(C)[nH]c23)n1,Percent Effect,"30.3 µM, […]",-40.33%
CCc1[nH]c2c(CNc3cncc(C(=O)OC)n3)cc(C)cc2c1C,Percent Effect,"30.3 µM, […]",-70.43%
CNc1nc(C)cc(NCc2cc(C)cc3c(C)c(C)[nH]c23)n1,Percent Effect,"30.3 µM, […]",35.88%
CCc1[nH]c2c(CNc3nc(C)cc(NC)n3)cc(C)cc2c1C,Percent Effect,"30.3 µM, […]",89.36%
CCc1[nH]c2c(CNc3cc(C)nc(NC)n3)cc(C)cc2c1C,Percent Effect,"30.3 µM, […]",71.01%
CC(C)c1ccc(S(=O)(=O)NC2CCN(CC(F)(F)F)C2)cc1 (configuration not stated),Percent Effect,"30.3 µM, […]",20.88%
O=C(CC1CCCC1)N1CCCC1c1ccc(CN2CCOCC2)cn1 (configuration not stated),Percent Effect,"30.3 µM, […]",7.793%
COc1ccccc1CN1C[C@@H](F)[C@@H](OCc2nc3ncccc3[nH]2)C1,Percent Effect,"30.3 µM, […]",33.82%
CCC(NC(=O)Cn1ccc(=O)n(C)c1=O)c1ccc(OC)cc1 (configuration not stated),Percent Effect,"30.3 µM, […]",24.09%
CCc1ocnc1C(=O)Nc1ccc2ccn(CCN(C)C)c2c1,Percent Effect,"30.3 µM, […]",-1.774%
COCC1CC2(CCN(Cc3ccccn3)CC2)CN1c1ncccn1.O=C(O)C(F)(F)F.O=C(O)C(F)(F)F.O=C(O)C(F)(F)F (configuration not stated),Percent Effect,"30.3 µM, […]",-16.53%
COCC1CC2(CCN(Cc3nccs3)CC2)CN1Cc1ccccn1.O=C(O)C(F)(F)F.O=C(O)C(F)(F)F.O=C(O)C(F)(F)F (configuration not stated),Percent Effect,"30.3 µM, […]",50.9%
COCC(=O)N1CCC2(CC1)CC(COC)N(Cc1ccccn1)C2.O=C(O)C(F)(F)F (configuration not stated),Percent Effect,"30.3 µM, […]",12.17%
O=C(O)C(F)(F)F.O=C1CC[C@H]2[C@H](CCN2C(=O)C2CCOCC2)N1Cc1ccncc1,Percent Effect,"30 µM, 30.03 µM",15.79%
CS(=O)(=O)c1ccc(CNC(=O)N2CCC(c3ccccc3)CC2)cc1,Percent Effect,"30 µM, 30.03 µM",-1.511%
Cn1cc(CN2C[C@@H]3CN(C(=O)c4cccn4C)CCO[C@@H]3C2)cn1,Percent Effect,"30.3 µM, […]",58.31%
Cn1cccc1C(=O)N1CCO[C@@H]2CN(Cc3ccco3)C[C@@H]2C1,Percent Effect,"30.3 µM, […]",19.73%
Cc1cc(CN2C[C@@H]3CN(C(=O)c4cccn4C)CCO[C@@H]3C2)no1.O=C(O)C(F)(F)F,Percent Effect,"30.3 µM, […]",11.08%
COCC1CN(CC2CC2)Cc2nn(CC3CC3)cc21.O=C(O)C(F)(F)F (configuration not stated),Percent Effect,"30.3 µM, […]",8.658%
O=C1OCCN1CCOc1nc(-c2ccccc2Cl)no1,Percent Effect,"30 µM, 30.03 µM",4.618%
Cc1cnc(NC(=O)C(C)n2ccc(C(F)(F)F)n2)s1 (configuration not stated),Percent Effect,"30.3 µM, […]",59.23%
Cc1ccc(NC(=O)C(C)n2ccc(C(F)(F)F)n2)nc1 (configuration not stated),Percent Effect,"30.3 µM, […]",38.05%
CC(C(=O)Nc1ccc(Cl)cn1)n1ccc(C(F)(F)F)n1 (configuration not stated),Percent Effect,"30.3 µM, […]",46.39%
Cc1cc(C(=O)N2CCCCC2C)ccc1NC(=O)N1CCOCC1 (configuration not stated),Percent Effect,30 µM,22%
O=C(O)C(F)(F)F.c1cnc(N2Cc3nccn3CC(COc3cccnc3)C2)nc1 (configuration not stated),Percent Effect,"30.3 µM, […]",5.012%
CN(C)c1ncc(-c2cncn2CCc2ccc3c(c2)OCCO3)cn1.Cl,Percent Effect,"30.3 µM, […]",20.21%
